For 106 compounds, B-score results are on record in PubChem BioAssay AID488922 (Johns Hopkins Ion Channel Center, 2010).

About 3,800 (1.2%) of roughly 310,000 compounds were called active.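 The calls were made as follows: active = ratio B-score over 3 SD below the library mean, with starting fluorescence within 5 SD of its mean; inactive = the rest, inconclusive results apart.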 What follows is part of a selection rich in actives, with near analogues and random picks from the rest.

In this assay the target is Potassium channel subfamily K member 9 (Homo sapiens) (UniProt Q9NPC2). As to the kind of experiment: KCNK9 potassium channel inhibitors, primary screen, HEK293 cells, thallium flux (AID 488922).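 As to B-score: negative B-score means less thallium flux so channel inhibition.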 Conditions: HEK293 KCNK9, FluxOR thallium flux fluorescence, at 10 µM; hits give low values.
Chain of Potassium channel subfamily K member 9 (Homo sapiens) (Q9NPC2 whole entry, looked up): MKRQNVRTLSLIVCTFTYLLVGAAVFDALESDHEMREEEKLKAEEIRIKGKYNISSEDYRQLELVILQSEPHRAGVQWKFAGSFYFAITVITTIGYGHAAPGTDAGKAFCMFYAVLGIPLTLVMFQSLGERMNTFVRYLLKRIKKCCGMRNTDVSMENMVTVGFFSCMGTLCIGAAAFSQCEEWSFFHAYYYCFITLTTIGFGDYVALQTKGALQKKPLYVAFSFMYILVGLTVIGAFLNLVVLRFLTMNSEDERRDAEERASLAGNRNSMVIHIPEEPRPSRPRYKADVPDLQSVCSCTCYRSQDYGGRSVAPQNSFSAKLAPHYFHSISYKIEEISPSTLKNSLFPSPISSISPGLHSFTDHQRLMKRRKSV
On to `O=c1[nH]c(/C=C/c2cccc(Br)c2)nc2ccccc12`, for which the B-score result was “inactive”.

For `CN(C)S(=O)(=O)c1cccc(NC(=O)COC(=O)C2(c3ccccc3F)CCCC2)c1`, the B-score result is “inactive”. As to `COc1ccccc1C(=O)OCC(=O)NCCNC(=O)COC(=O)c1ccccc1OC`, the B-score result was “inactive”. To `CCN(C(=O)COC(=O)c1cc(NS(=O)(=O)c2ccc(Cl)c([N+](=O)[O-])c2)ccc1O)C1CCCCC1` belongs “inactive”; to `Cc1cccc(NC(=O)CN2CCCN(S(=O)(=O)c3ccc(Br)s3)CC2)c1`, -14.6 (active); to `COc1cc(-c2n[nH]c(=S)n2Cc2ccccc2)cc(OC)c1OC`, “inactive”. Take `COc1ccc(Nc2ncnc3sc(-c4ccccc4)cc23)c(OC)c1`: the B-score is -9.69 (active).

On to `Cn1nc(C(F)(F)F)c(C(=O)Nc2cccc(C(F)(F)F)c2)c1SCc1ccc(Cl)cc1`, for which the B-score was -7.25 (active).

`CCOc1ccc2[nH]c(=O)c(CN(Cc3nnnn3CCc3ccccc3)CC3CCCO3)cc2c1` (stereo unspecified): the B-score is -9.63 (active).

For `COc1cccc(NC(=O)CN2CCN(c3nc(-c4cccc(OC)c4)cs3)CC2)c1`, the B-score result was “inactive”.

Regarding `N#CCOc1ccc(C2=NO[C@@H]3[C@@H]4C[C@@H]([C@H]5C(=O)N(c6ccc7c(c6)OCO7)C(=O)[C@@H]45)[C@H]23)cc1`, the B-score result was “inactive”. For the compound `Cc1cc(C)c(S(=O)(=O)N(C)CC(=O)NCC2CCCO2)c(C)c1` (stereo unspecified), the B-score result is “inactive”. `O=C(c1ccc(CSc2ccccc2)cc1)N1CCCCCC1`: the B-score entry is “inactive”. The value for `CC(c1ccco1)N(C(=O)Nc1ccccc1)C1CCCCC1` (stereo unspecified) was “inactive”. Consider `CCN(C(=O)COc1ccc(C(=O)c2ccccc2)cc1)c1ccccc1`, for which the B-score is -8.43 (active). In the case of `C=CCN(N=Nc1cccc([N+](=O)[O-])c1)c1cccc([N+](=O)[O-])c1`, the B-score is -11.2 (active). As to `O=C(CCl)NNc1nc(-c2ccccc2)c2cc(Cl)ccc2n1`, the B-score entry is “inactive”. For `Cc1c(C(=O)NCCCc2ccccc2)cccc1[N+](=O)[O-]`, the B-score entry is “inactive”.

In the case of `COCCNC(=S)N(Cc1cccnc1)Cc1ccc(OC)c(OC)c1`, the B-score result was “inactive”. Consider `CCOc1ncccc1C(=O)OCC(=O)NC1CC1`, for which the B-score result is “inactive”. The value for `O=C(NCCCO)c1cc2c([nH]c3ccccc32)c(-c2ccc(F)cc2)n1` was “inactive”; that for `COc1ccc(CNS(=O)(=O)c2ccc(NC(=O)N3CCCCC3)cc2)cc1` was “inactive”. As for `CCNC(=O)NC(=O)C(C)OC(=O)c1cc(S(=O)(=O)N2CCCCCC2)ccc1OC` (stereo unspecified), the B-score entry was “inactive”.

For `COc1ccccc1CC(=O)NCCc1c[nH]c2ccccc12`, the B-score entry was “inactive”. `COC(=O)C1=C(Nc2ccc(C)cc2)C=C(C)C(C(=O)OC)C1c1ccc(F)cc1` (stereo unspecified): the B-score was -10.4 (active). The value for `CC(C)(C)OC(=O)NNc1c2ccccc2nc2ccccc12` was “inactive”; that for `COc1cc(C)nc(N2CCCC(C(=O)NCC(C)C)C2)n1` (stereo unspecified) was “inactive”; that for `COc1ccccc1C(=O)NCc1nnc(SC(C)C(=O)Nc2nccs2)n1C` (stereo unspecified) was “inactive”.

For the compound `O=C(Nc1ccc2c(c1)OCO2)c1sc2cc(Cl)ccc2c1Cl`, the B-score result is “inactive”.

Turning to `COc1ccc(C(=O)/C=C/c2cccnc2)c(OC)c1`, the B-score result was “inactive”.

Consider `CCCc1nc(SCC(=O)Nc2ccc(S(=O)(=O)N(C)C)cc2)c2ccccc2n1`, for which the B-score entry was “inactive”.

`CCOCN(C(=O)Cn1c(C(C)O)nc2ccccc21)c1c(C)cccc1CC` (stereo unspecified): the B-score result is “inactive”. To `CCNc1nc(-c2cc3ccccc3o2)cs1` belongs “inactive”; to `Nc1c(-c2ccccc2)nnn1Cc1ccccc1`, “inactive”; to `C=CCSc1nc(Cc2ccc(Cl)cc2)nc2ccccc12`, “inactive”. Turning to `Cc1ccc(CSc2nsc(C)c2C#N)cc1`, the B-score entry was “inactive”. Regarding `Cc1cc(CNCc2c(C(=O)N(C)Cc3ccccc3)nc3ccccn23)nn1C`, the B-score entry is “inactive”. Take `O=c1c2c3c(sc2n(CCN2CCCC2)c(=O)n1Cc1ccccc1)CCCCC3`: the B-score result is “inactive”.

Consider `CCOc1ccc(/C=N/NC(=O)C(C)Sc2ccccn2)cc1OCC` (stereo unspecified), for which the B-score entry is “inactive”.

As to `O=C(COC(=O)c1ccc[nH]c1=O)Nc1ccc2c(c1)OC(F)(F)O2`, the B-score result was “inactive”. Turning to `CC(=O)c1ccccc1OCc1ccc(C(=O)c2ccccc2)cc1`, the B-score was -6.64 (active).

Regarding `CC1CCCC(NC(=O)c2cccc(N3CCCC3=O)c2)C1C` (stereo unspecified), the B-score entry was “inactive”.

Take `COc1ccc(/C(N)=N/OC(=O)Cc2ccccc2)cc1`: the B-score entry was “inactive”. With `Cc1ccnc(N2C(=O)c3ccccc3C2Nc2ccc3c(c2)OCCO3)c1` (stereo unspecified), the B-score entry was “inactive”.

As for `COc1ccc(-c2csc(NC(=O)COC(=O)c3ccc(Br)o3)n2)cc1`, the B-score entry is “inactive”. Take `CCCCn1c(N)c(N(CC(C)C)C(=O)c2ccc(Br)o2)c(=O)[nH]c1=O`: the B-score entry was “inactive”. Turning to `COc1cccc(CNS(=O)(=O)c2ccc3c(c2)N(C(C)=O)CCS3)c1`, the B-score entry is “inactive”. With `CCCNC(=O)CSc1nc(Cc2ccccc2)nc2ccccc12`, the B-score was -7.59 (active). Consider `COc1ccc(Br)cc1CN(C)CC(=O)Nc1cc(Cl)cc(Cl)c1`, for which the B-score result is “inactive”. On to `CC1=C(C(=O)OC(C)(C)C)C(c2ccc(Br)cc2)NC(=O)N1CCCC(=O)O` (stereo unspecified), for which the B-score result was “inactive”. On to `CC(/C=N/NC(=O)c1ccncc1)=C\c1ccco1`, for which the B-score result is “inactive”. Take `COC(=O)c1cc2nc(-c3ccccc3)cc(C(F)(F)F)n2n1`: the B-score entry is “inactive”. Take `COC(=O)Cc1ccc(N(Cc2ccccc2F)S(=O)(=O)c2ccc(Br)cc2)cc1`: the B-score was -6.88 (active). As to `Cc1ccc(S(=O)(=O)N(CC(=O)Nc2cccnc2)c2ccc(Br)cc2)cc1`, the B-score entry was “inactive”. For `COc1cccc(CNC(=O)Cn2c(=O)oc3cc(S(=O)(=O)N4CCCCC4)ccc32)c1`, the B-score result was “inactive”. On to `CN(C)S(=O)(=O)c1cccc(NC(=O)Cc2ccsc2)c1`, for which the B-score result was “inactive”. Turning to `C=CCNC(=O)COC(=O)c1ccccc1C(=O)N(C)C1CCCCC1`, the B-score is -6.84 (active). As for `COc1ccccc1-c1nnc(-c2ccc(F)cc2)o1`, the B-score entry is “inactive”.

Regarding `O=C(CSc1ncn[nH]1)Nc1nc(-c2cccc([N+](=O)[O-])c2)cs1`, the B-score entry is “inactive”. For the compound `Cc1cc(C)c2[nH]c(=O)c(C(c3nnnn3Cc3ccc4c(c3)OCO4)N3CCCC3)cc2c1` (stereo unspecified), the B-score result was “inactive”. For `Cc1ccc(CN(N=Nc2nonc2N)c2nonc2N)c(C)c1`, the B-score was -10.2 (active). `C=CCOc1ccc(/C=N/NC(=O)C(C)Sc2ccccn2)cc1OCC` (stereo unspecified): the B-score is -8.3 (active). With `CCOC(=O)C1=C(C)N=C2c3ccccc3C(=O)C2C1c1ccc(Br)cc1` (stereo unspecified), the B-score entry was “inactive”. The value for `CCNC(=S)N(CCc1c(C)[nH]c2ccc(C)cc12)Cc1ccco1` was “inactive”; that for `Cc1ccc(-n2nc(-c3ccco3)cc2C(=O)NCc2cccnc2)cc1` was “inactive”.

For the compound `O=C(N/N=C/c1c[nH]c2ccccc12)c1cc2ccccc2o1`, the B-score result was “inactive”. For the compound `Cc1cccc(N2CCN(C(c3ccc(N(C)C)cc3)c3nnnn3C(C)(C)C)CC2)c1C` (stereo unspecified), the B-score is -7.3 (active). In the case of `COc1ccccc1Cn1c(CO)nc2ccccc21`, the B-score entry is “inactive”.

For the compound `O=C(c1cccc(S(=O)(=O)N2CCCC2)c1)N(Cc1ccco1)C1CCS(=O)(=O)C1` (stereo unspecified), the B-score result was “inactive”. In the case of `Cc1ccc(C2CC(=O)NC(SCC(=O)OCc3ccccc3)=C2C#N)o1` (stereo unspecified), the B-score result was “inactive”.

For `O=C(NCCCO)/C(=C\C=C\c1ccccc1)NC(=O)c1ccccc1Cl`, the B-score result is “inactive”. To `O=C(NCc1cc(F)cc(C(F)(F)F)c1)C1CCC(=O)N(C2CCCC2)C1` (stereo unspecified) belongs “inactive”. With `C[C@H](NC(=O)C1CC(=O)N(c2ccc3c(c2)OCO3)C1)C(=O)NCc1ccco1` (stereo partly specified), the B-score result is “inactive”. As to `O=C(Nc1ccccc1)O/N=C1/CCCc2occc21`, the B-score entry was “inactive”. Regarding `COc1ccccc1C1SCCN1C(=O)c1ccc([N+](=O)[O-])cc1` (stereo unspecified), the B-score result is “inactive”. The value for `O=C(N/C(=C\c1ccc([N+](=O)[O-])cc1)C(=O)N1CCCCC1)c1ccco1` was “inactive”; that for `Cc1ccc(CSCC(=O)N(C)CC(=O)Nc2ccc(C)cc2)cc1` was “inactive”. To `CC1(C)CC(=O)CC2(C1)NCC(c1ccccc1Cl)c1c2[nH]c2ccccc12` (stereo unspecified) belongs -14.9 (active); to `COc1cccc(NC(=S)NCCCN2CCOCC2)c1`, “inactive”; to `Cc1ccc(S(=O)(=O)N(CCCN(C)C)Cc2ccc3c(c2)OCO3)cc1`, “inactive”.

For the compound `CC(=O)Nc1ccc(S(=O)(=O)N2CCC(NC(=O)c3ccccc3)CC2)cc1`, the B-score entry is “inactive”.

On to `CCN(CC)CCNC(=O)c1ccc(NC(=O)c2c(F)cccc2Cl)cc1`, for which the B-score result is “inactive”. For the compound `Cn1c(C(=O)OC(C(=O)NC2CCCCC2)c2ccccn2)cc2sccc21` (stereo unspecified), the B-score result was “inactive”. As to `Cc1ccc(CCN2CC(C(=O)NCCc3ccccc3)CC2=O)cc1` (stereo unspecified), the B-score entry was “inactive”. On to `CC(C)(C)NC(=O)Cn1c(SCC(=O)Nc2nccs2)nc2ccccc21`, for which the B-score result was “inactive”. To `O=C(NCc1ccccc1)c1onc(CSc2ccncc2)c1C(=O)NCc1ccccc1` belongs “inactive”.

Regarding `COc1ccccc1C(=O)NCCn1cc(SCC(=O)NCc2ccco2)c2ccccc21`, the B-score entry is “inactive”.

With `CCc1cccc(C)c1N(C(=O)Cn1c(CO)nc2ccccc21)C(C)COC` (stereo unspecified), the B-score was -9.35 (active). To `Cc1cc2ccccn2c1C(=O)c1cccc(S(=O)(=O)N2CCOCC2)c1` belongs “inactive”; to `CCCNC(=O)CN(Cc1ccccc1F)S(=O)(=O)c1ccc(C)cc1`, “inactive”. Consider `CN(Cc1ccccc1)C(=O)COC(=O)c1ccccc1Nc1ccccc1`, for which the B-score result was “inactive”. As for `O=C(CCl)N(Cc1cccc([N+](=O)[O-])c1)c1cccc(Cl)c1`, the B-score result was “inactive”.

Take `COc1cccc(-c2nn(C)c3sc(C(=O)N4CCN(c5ccccc5)CC4)cc23)c1`: the B-score was -9.93 (active). To `CC(c1ccccc1)n1c(NCCCn2ccnc2)nc2c1c(=O)[nH]c(=O)n2C` (stereo unspecified) belongs “inactive”; to `COc1cccc(C(O)c2nc3ccccc3n2C)c1` (stereo unspecified), “inactive”; to `O=C(Nc1ccccc1N1CCCC1)c1ccc2ccccc2c1`, “inactive”. For the compound `Cc1ccccc1NC(=S)NNC(=O)c1cccc(Br)c1`, the B-score entry was “inactive”. Take `COc1ccc(C2CC(c3cccs3)=NN2c2ccccc2)cc1` (stereo unspecified): the B-score was -11.3 (active).

As to `CCc1ccc(-c2cc(C(=O)NN3CCN(C)CC3)c3ccccc3n2)cc1`, the B-score entry is “inactive”. To `COc1ccc(OC)c(C(O)c2nc3ccccc3n2C)c1` (stereo unspecified) belongs -7.74 (active); to `COc1ccc(-c2noc(COc3ccc(Cl)c(C)c3)n2)cc1`, “inactive”; to `CCOC(=O)/C(=N\Nc1cc(Cl)ccc1Cl)N1CCN(C)CC1`, “inactive”. To `CCC(=O)N1CCN(c2ccccc2NC(=O)COc2cccc(C)c2C)CC1` belongs “inactive”; to `Cc1cccc(C(=O)Nc2ccccc2N2CCN(c3ccc(F)cc3)CC2)c1`, -9.31 (active). As to `COc1ccccc1NC(=O)C1=C(C)Nc2nc3ccccc3n2C1c1cccs1` (stereo unspecified), the B-score result is “inactive”. For the compound `CC(C)Cc1nnc(NC(=O)CN2C(=O)NC3(CCCCC3)C2=O)s1`, the B-score result was “inactive”.
